Residual activity data for two molecules are collected here from ChEMBL document CHEMBL2218924, “A broad activity screen in support of a chemogenomic map for kinase signalling research and drug discovery” (Biochem J, 2013).

For assay [1], the target named is T1, Ephrin type-A receptor 3 (Homo sapiens) (UniProt P29320).
T1 sequence (whole entry): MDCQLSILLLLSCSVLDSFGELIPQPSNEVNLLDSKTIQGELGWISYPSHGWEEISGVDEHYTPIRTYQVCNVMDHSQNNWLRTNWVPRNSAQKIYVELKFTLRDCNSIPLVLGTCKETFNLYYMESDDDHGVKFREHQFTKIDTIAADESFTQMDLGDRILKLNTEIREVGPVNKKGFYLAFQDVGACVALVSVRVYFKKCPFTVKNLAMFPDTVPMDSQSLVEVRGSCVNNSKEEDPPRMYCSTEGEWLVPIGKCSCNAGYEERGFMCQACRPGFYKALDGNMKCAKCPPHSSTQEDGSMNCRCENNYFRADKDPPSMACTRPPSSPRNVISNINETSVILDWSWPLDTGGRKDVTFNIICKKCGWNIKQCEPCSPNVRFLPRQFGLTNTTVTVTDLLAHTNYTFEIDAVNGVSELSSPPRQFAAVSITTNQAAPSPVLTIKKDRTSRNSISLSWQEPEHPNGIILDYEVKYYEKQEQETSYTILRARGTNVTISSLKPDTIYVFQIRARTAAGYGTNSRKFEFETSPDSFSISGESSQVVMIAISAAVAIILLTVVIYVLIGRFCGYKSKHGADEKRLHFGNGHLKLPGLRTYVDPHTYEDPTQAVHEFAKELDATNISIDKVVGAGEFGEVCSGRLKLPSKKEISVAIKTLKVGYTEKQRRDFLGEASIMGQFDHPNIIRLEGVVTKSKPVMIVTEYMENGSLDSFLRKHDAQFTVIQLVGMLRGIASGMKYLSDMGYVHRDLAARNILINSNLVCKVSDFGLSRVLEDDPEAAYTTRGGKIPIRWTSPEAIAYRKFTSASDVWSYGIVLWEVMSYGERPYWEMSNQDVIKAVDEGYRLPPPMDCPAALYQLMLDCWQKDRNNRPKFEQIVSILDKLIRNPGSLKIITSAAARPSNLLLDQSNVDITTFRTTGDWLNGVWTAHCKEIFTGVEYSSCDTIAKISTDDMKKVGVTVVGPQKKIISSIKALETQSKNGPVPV
To be noted: at 10 µM.

The target of assay [2] is Ephrin type-A receptor 5 (Homo sapiens) (UniProt P54756). To be noted: at 1 µM.
Chain of Ephrin type-A receptor 5 (Homo sapiens) (P54756 whole entry): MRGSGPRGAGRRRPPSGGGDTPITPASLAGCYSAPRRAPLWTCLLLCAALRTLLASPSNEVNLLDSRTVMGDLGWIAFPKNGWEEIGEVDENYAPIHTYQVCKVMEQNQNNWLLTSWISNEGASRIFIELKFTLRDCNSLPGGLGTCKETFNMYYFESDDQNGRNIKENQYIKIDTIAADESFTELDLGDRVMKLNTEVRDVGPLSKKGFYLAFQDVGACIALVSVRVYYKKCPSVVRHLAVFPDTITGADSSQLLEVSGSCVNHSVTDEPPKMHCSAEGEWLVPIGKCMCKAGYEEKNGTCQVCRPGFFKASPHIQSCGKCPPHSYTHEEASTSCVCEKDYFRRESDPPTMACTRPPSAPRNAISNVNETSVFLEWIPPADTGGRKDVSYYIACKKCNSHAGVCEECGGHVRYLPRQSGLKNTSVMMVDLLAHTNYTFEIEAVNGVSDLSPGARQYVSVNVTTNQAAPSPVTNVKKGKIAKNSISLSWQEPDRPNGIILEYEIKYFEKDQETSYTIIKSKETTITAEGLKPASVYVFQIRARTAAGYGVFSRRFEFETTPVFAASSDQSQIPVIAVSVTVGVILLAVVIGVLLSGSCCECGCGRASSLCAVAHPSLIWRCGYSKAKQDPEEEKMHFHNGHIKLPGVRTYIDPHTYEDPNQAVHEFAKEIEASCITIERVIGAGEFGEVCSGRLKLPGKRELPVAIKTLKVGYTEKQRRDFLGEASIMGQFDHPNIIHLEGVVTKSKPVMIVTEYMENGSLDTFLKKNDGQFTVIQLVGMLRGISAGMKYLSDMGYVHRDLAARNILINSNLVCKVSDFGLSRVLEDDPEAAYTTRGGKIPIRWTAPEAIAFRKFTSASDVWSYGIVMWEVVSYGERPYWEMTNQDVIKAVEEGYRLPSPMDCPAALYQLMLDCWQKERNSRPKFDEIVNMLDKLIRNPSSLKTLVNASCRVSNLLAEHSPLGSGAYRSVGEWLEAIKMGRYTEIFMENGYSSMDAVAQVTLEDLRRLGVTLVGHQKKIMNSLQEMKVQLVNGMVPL
The target of assay [3] is T2, Ephrin type-A receptor 8 (Homo sapiens) (UniProt P29322).
T2 sequence (whole entry): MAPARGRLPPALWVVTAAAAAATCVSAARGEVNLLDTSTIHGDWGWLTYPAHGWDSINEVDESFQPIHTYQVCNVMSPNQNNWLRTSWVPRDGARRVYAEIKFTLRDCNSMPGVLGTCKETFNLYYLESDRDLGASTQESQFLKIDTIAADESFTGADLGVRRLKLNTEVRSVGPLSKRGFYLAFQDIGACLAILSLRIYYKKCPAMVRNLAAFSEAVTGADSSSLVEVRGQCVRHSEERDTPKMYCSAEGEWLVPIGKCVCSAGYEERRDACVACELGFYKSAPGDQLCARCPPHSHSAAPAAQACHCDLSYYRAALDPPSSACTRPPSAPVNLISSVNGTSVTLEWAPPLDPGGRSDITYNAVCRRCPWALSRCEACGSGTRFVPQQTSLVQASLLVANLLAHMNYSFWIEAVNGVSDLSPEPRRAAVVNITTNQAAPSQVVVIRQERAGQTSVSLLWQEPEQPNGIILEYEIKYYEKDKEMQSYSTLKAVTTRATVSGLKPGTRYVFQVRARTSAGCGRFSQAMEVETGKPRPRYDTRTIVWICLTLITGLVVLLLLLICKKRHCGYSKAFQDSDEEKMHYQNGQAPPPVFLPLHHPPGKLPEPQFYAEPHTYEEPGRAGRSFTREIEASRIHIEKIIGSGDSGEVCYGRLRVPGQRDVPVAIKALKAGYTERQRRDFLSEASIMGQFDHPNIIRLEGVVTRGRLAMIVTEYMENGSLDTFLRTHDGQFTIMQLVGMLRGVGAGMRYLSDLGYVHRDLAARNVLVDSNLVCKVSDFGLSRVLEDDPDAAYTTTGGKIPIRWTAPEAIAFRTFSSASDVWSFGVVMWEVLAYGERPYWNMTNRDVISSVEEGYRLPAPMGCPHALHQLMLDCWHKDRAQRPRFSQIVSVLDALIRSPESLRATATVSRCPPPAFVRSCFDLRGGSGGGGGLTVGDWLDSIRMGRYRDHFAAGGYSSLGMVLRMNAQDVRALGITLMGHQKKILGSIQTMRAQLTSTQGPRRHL
To be noted: at 10 µM.

The target in assay [4] is T3, Ephrin type-B receptor 2 (Homo sapiens) (UniProt P29323).
T3 sequence (whole entry): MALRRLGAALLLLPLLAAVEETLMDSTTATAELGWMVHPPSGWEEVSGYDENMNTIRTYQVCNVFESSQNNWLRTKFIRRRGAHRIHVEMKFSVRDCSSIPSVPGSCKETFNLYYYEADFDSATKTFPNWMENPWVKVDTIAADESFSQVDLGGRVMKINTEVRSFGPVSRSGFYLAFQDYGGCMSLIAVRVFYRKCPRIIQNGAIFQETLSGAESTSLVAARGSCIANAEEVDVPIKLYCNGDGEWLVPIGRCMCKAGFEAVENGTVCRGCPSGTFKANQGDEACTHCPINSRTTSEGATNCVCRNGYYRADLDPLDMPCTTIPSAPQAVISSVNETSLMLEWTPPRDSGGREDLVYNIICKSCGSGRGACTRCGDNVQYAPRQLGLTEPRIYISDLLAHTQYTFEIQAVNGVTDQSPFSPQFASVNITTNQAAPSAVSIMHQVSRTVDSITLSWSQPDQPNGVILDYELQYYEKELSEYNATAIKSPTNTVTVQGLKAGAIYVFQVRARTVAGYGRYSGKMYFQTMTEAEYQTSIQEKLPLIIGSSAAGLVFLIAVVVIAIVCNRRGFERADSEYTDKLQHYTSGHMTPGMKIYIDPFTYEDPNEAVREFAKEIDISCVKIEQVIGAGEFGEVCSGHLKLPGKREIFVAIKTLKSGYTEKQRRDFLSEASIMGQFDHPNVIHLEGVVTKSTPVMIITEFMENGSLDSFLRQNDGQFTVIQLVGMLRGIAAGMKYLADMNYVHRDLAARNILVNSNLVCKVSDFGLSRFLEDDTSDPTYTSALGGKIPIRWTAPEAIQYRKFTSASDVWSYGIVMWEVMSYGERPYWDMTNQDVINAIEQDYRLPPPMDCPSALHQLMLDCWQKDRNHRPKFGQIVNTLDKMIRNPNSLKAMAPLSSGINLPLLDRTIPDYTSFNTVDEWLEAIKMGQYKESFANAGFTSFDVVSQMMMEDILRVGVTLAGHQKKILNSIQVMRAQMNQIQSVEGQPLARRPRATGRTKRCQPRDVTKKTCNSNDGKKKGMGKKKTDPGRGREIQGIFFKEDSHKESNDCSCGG
Particulars: at 1 µM; call rule not given here.

Assay [5] deals with T3, Ephrin type-B receptor 2 (Homo sapiens). Particulars: at 10 µM.
Assay [6] concerns the target T4, Ephrin type-B receptor 3 (Homo sapiens) (UniProt P54753).
T4 sequence (whole entry): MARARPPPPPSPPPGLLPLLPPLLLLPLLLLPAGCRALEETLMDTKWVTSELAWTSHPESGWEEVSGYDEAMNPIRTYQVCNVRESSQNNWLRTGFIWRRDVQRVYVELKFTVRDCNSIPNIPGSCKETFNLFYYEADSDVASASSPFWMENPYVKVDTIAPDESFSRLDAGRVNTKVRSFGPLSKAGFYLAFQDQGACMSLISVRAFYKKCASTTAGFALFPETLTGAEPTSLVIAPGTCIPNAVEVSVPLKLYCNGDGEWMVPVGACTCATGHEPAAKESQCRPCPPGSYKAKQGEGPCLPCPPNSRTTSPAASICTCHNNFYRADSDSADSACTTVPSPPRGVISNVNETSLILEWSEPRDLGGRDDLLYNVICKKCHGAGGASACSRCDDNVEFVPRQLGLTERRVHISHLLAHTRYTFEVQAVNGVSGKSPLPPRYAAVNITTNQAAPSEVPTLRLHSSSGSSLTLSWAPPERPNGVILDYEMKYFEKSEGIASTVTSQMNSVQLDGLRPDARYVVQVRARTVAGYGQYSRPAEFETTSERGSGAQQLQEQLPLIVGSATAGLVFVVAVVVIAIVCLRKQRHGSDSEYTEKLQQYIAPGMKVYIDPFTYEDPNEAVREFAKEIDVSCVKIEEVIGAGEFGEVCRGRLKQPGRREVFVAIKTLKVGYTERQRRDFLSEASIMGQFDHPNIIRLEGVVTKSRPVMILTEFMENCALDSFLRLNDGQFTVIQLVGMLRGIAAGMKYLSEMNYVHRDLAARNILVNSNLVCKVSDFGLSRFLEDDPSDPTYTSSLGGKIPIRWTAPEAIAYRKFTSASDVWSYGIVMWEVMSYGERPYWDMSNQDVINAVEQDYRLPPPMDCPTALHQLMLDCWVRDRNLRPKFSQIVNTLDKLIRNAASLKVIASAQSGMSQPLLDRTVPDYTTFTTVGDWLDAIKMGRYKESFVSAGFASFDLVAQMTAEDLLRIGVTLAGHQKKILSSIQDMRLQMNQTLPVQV
To be noted: at 1 µM.

The target of assay [7] is T4, Ephrin type-B receptor 3 (Homo sapiens). To be noted: at 10 µM.
In assay [8] the target is T5, Ephrin type-B receptor 4 (Homo sapiens) (UniProt P54760).
T5 sequence (whole entry): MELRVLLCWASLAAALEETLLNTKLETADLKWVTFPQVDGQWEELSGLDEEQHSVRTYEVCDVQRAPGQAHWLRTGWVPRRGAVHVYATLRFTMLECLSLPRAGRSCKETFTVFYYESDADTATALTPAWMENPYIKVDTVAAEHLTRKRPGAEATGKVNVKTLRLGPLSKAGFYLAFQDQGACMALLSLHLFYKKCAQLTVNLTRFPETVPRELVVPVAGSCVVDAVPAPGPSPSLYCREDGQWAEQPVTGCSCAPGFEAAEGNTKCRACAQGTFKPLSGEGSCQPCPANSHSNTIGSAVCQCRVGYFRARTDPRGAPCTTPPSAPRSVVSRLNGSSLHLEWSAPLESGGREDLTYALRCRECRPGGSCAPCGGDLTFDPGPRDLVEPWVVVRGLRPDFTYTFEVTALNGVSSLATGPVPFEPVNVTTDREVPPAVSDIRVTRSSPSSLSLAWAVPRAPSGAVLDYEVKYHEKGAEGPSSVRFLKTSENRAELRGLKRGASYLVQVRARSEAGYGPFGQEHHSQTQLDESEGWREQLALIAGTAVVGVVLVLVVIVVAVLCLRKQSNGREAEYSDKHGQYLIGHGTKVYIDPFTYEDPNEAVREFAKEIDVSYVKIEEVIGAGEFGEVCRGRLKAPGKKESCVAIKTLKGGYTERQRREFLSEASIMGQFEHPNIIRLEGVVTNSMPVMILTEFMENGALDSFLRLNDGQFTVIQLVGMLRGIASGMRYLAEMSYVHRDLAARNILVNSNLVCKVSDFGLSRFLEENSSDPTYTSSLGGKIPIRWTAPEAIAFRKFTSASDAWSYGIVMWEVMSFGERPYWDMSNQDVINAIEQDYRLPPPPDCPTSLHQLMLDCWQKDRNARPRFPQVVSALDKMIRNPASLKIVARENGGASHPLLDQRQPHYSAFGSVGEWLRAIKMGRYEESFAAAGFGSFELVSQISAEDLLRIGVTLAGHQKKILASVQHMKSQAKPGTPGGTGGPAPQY
Particulars: at 1 µM.

Assay [9] has as its target T5, Ephrin type-B receptor 4 (Homo sapiens). To be noted: at 10 µM.
The target in assay [10] is Receptor tyrosine-protein kinase erbB-4 (Homo sapiens) (UniProt Q15303). To be noted: at 1 µM.
Chain of Receptor tyrosine-protein kinase erbB-4 (Homo sapiens) (Q15303 whole entry): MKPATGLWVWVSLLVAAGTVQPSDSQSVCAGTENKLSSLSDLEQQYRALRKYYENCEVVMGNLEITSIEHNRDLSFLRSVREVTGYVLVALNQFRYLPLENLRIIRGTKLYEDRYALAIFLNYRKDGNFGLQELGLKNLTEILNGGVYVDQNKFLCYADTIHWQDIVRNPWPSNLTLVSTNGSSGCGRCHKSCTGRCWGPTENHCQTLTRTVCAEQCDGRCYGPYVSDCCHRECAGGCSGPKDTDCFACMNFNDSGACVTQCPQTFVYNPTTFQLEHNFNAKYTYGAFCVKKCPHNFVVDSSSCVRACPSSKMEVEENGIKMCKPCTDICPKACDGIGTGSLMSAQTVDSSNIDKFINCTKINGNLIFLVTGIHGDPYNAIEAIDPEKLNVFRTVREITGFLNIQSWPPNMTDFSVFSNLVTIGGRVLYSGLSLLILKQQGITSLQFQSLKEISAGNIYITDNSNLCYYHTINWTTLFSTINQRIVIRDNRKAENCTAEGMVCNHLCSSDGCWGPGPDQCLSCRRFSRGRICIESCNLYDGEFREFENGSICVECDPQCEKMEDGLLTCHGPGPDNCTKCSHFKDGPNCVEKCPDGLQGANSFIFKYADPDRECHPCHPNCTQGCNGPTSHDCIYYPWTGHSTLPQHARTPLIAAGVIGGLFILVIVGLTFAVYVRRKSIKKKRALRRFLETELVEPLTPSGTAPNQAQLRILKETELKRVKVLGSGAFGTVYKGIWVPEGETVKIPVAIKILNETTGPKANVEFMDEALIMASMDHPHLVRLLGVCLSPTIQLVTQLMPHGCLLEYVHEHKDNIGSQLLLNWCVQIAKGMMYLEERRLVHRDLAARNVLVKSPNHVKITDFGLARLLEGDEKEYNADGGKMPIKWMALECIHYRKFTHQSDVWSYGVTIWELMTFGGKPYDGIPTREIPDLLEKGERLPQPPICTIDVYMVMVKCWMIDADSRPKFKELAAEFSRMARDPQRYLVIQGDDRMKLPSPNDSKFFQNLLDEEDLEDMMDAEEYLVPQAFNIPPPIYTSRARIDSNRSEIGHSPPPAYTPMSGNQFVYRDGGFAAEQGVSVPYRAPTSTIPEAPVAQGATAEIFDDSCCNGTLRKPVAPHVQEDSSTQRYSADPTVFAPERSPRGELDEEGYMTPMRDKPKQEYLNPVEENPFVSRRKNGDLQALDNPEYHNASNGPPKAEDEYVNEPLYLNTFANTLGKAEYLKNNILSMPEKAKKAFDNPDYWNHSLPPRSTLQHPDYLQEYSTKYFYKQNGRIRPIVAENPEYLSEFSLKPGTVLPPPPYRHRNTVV
Assay [11] shares this target. To be noted: at 10 µM.
Assay [12] has as its target Focal adhesion kinase 1 (Homo sapiens) (UniProt Q05397). To be noted: at 1 µM.
For assay [13], the target named is Ephrin type-A receptor 7 (Homo sapiens) (UniProt Q15375). Particulars: at 1 µM.
Chain of Ephrin type-A receptor 7 (Homo sapiens) (Q15375 28-998 limits assumed): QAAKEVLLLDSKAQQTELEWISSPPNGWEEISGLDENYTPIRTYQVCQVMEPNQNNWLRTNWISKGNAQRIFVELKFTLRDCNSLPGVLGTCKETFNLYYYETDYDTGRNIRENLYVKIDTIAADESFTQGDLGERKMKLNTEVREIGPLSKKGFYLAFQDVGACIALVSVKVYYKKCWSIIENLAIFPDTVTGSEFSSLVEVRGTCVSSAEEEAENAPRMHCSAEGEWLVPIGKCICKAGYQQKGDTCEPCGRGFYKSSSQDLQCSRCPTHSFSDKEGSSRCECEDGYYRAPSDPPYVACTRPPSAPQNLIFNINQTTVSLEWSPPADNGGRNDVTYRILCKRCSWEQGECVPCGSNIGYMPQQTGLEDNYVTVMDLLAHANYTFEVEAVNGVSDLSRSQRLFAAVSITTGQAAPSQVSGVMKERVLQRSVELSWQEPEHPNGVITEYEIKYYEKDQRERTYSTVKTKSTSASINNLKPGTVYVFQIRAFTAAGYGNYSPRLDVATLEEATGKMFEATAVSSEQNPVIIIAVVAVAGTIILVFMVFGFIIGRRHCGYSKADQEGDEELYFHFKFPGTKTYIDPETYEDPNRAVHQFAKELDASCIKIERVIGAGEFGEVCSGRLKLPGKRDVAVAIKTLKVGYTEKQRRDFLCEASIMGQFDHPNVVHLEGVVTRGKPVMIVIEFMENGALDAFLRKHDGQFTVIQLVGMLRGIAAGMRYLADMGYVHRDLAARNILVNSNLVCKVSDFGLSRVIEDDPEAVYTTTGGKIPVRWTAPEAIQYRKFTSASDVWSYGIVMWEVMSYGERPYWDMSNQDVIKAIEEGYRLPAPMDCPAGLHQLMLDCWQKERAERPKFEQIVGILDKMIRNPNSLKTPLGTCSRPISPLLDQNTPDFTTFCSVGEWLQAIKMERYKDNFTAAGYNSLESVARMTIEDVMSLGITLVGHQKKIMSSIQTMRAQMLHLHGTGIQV
Assay [14] has the same target. To be noted: at 10 µM.
The target of assay [15] is T2, Ephrin type-A receptor 8 (Homo sapiens). Particulars: at 1 µM.
The target of assay [16] is T6, Ephrin type-B receptor 1 (Homo sapiens) (UniProt P54762).
T6 sequence (whole entry): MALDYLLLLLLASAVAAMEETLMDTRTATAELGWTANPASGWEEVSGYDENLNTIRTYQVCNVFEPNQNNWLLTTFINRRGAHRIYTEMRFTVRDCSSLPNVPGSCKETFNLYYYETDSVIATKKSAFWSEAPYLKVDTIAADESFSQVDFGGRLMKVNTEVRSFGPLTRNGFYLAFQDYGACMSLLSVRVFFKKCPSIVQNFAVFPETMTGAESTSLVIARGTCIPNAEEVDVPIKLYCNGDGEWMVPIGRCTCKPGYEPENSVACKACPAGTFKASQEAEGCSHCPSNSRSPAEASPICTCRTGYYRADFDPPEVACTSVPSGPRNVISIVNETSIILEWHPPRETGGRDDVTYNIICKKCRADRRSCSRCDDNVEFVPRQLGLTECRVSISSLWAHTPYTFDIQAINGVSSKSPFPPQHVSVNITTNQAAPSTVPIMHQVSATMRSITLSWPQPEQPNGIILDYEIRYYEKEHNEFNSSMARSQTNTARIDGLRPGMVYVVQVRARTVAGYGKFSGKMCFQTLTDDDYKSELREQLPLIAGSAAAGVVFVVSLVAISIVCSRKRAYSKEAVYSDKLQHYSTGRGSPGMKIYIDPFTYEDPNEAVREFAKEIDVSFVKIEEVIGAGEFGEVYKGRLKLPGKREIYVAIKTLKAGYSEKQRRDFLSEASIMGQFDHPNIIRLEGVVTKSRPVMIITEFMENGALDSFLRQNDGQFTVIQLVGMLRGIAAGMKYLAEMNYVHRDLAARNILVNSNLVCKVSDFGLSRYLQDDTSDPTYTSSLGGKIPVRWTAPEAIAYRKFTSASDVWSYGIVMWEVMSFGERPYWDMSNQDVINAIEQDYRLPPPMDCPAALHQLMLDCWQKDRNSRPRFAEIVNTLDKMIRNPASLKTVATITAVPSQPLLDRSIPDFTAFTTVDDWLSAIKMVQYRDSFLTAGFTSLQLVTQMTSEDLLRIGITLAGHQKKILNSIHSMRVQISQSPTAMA
Particulars: at 1 µM.

Chain of Focal adhesion kinase 1 (Homo sapiens) (Q05397 2-1052 limits assumed): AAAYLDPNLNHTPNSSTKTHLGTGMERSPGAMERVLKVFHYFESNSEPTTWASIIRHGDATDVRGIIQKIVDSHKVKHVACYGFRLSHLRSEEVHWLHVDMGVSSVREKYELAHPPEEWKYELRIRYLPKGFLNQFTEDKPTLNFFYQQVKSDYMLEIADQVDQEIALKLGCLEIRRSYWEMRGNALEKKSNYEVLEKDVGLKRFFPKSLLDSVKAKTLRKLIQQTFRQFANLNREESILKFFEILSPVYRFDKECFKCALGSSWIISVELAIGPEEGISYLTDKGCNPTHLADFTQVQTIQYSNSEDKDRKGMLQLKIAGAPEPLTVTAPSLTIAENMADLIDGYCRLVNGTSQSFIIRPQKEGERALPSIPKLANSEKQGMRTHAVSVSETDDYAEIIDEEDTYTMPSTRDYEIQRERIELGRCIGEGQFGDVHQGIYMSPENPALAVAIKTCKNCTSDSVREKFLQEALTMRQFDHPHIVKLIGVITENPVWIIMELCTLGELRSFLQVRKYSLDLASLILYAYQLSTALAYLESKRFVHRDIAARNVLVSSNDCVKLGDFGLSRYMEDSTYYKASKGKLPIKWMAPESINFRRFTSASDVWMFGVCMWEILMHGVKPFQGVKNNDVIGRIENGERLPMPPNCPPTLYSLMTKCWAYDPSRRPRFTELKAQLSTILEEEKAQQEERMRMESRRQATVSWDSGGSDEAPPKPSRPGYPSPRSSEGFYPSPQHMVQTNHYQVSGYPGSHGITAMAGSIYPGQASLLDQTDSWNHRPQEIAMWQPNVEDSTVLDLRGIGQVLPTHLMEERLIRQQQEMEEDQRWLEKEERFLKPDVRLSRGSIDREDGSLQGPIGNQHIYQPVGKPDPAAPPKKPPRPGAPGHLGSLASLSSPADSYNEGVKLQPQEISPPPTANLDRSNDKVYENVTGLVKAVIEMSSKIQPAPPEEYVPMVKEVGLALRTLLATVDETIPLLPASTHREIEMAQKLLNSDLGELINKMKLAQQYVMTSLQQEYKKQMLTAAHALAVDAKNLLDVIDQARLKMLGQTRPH

With `COc1ccc(COc2ccc(Cc3cnc(N)nc3N)cc2OC)cc1`, the residual activity in [1] is 78%; in assay [2] it was 111%; in assay [3], 110%; in assay [4] it was 108%; in assay [5] it was 129%; in assay [6], 114% (inactive). Besides, the residual activity in [7] worked out at 110%; in assay [8], 99%; in [9], 113%; in assay [10] it was 99%; in [11], 70%; in assay [12], 115%.

On to `Cn1sc(=O)n(Cc2ccccc2)c1=O`, for which the residual activity in assay [1] is 86%; in assay [13] it was 86%; in assay [14], 86%; in assay [15], 87%; in assay [3] it was 84%; in [16], 90%. For the same molecule, the residual activity in [8] was determined as 87%; in [9], 80%; in [10], 87%; in assay [11] it was 98%; in assay [12], 95%.
